Laboratory results: the supplement of paper PMC6555819

Experiments:
Test in all cases: PBM binding z-score (relative to random genomic background probes); higher = stronger binding; sequences stand for … in GC…GCGATTGACAGCGTAGAATGAAGG
[1] = system: PPARg:RXRa DBDmut IVT, anti-RXR (DBD mutation: RXRa K156A/R161A, NR concentration 270 nM, RXRa partner concentration 90 nM)
Summary of the method: (§1)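 Custom Agilent 4×180K protein-binding microarrays carried double-stranded probes, each with a 34-nt variable region. These regions held direct-repeat seeds, single-nucleotide variants, half-site ablations and random human genomic background sequences. Ligand-free nuclear receptor dimers were incubated on the arrays for 1 h, antibodies against each partner (one per run) detected binding, and scanned fluorescence was regression-normalized. Binding z-scores take the random background probes as reference.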

[2] = system: PPARg:RXRa IVT, anti-PPARg (NR concentration 270 nM, RXRa partner concentration 90 nM)
Summary of the method: as §1

[3] = system: PPARg DBDmut:RXRa IVT, anti-PPARg (DBD mutation: PPARg1 K132A/R137A, NR concentration 270 nM, RXRa partner concentration 90 nM)
Summary of the method: as §1

[4] = system: PPARg DBDmut IVT, anti-PPARg (DBD mutation: PPARg1 K132A/R137A, NR concentration 270 nM)
Summary of the method: as §1

[5] = system: PPARg homodimer (NR concentration 180 nM)
Summary of the method: as §1

[6] = system: PXR:RXRa (NR concentration 270 nM, RXRa partner concentration 90 nM)
Summary of the method: as §1

[7] = system: PXR homodimer (NR concentration 270 nM)
Summary of the method: as §1

[8] = system: RARa:RXR (NR concentration 270 nM, RXRa partner concentration 90 nM)
Summary of the method: as §1

[9] = system: RARa homodimer (NR concentration 270 nM)
Summary of the method: as §1

[10] = system: RARb:RXRa (NR concentration 270 nM, RXRa partner concentration 90 nM)
Summary of the method: as §1

| Sequence | PBM binding z-score [1] | PBM binding z-score [2] | PBM binding z-score [3] | PBM binding z-score [4] | PBM binding z-score [5] | PBM binding z-score [6] | PBM binding z-score [7] | PBM binding z-score [8] | PBM binding z-score [9] | PBM binding z-score [10] |
| --- | --- | --- | --- | --- | --- | --- | --- | --- | --- | --- |
| ACTATTACTTGAGACGAGGGCAACCGATAGGTTG | 0.899 | 1.15 | 0.818 | 1.3 | 1.24 | 0.601 | 0.904 | 0.426 | 1.54 | 1.3 |
| GCATATAGGTAACACAAGGTGAAAGTCCGATTGT | 5.29 | 4.7 | 0.827 | 0.927 | 0.275 | 0.74 | -0.11 | 1.25 | 0.102 | 0.856 |
| AGAACGGGGGCAATGAGTTGATAGCACGGGTGGC | 4.36 | 5.56 | 9.77 | 9.9 | 1.96 | 3.74 | 6.38 | 2.68 | 1.18 | 3.02 |
| CGTCCAAGGTCAGAGAGTTCAGTGAATGCCGAGT | 2.97 | 2.07 | -0.209 | -1.29 | 2.85 | 6.75 | 14.2 | 4.08 | 1.32 | 4.78 |
| TAGCCTAGGTCATTAAGGGGCCAGTATAGAAAGC | 1.56 | 2.58 | 0.422 | 0.198 | 0.937 | 1.36 | -0.202 | 2.18 | 0.00876 | 3.64 |
| ACAAGCAGGCCAAGTTTGGGTCACTCAAACAAAG | 0.823 | 1.59 | -0.817 | -0.239 | -0.0252 | 0.706 | -0.465 | 1.56 | -0.485 | 2 |
| ATCTCTAGGTAAAAGTTCAGTGATTCCCGAGGAT | 2.14 | 3.78 | 1.64 | 0.678 | 1.31 | 1.97 | 1.49 | 1.61 | 0.97 | 2.32 |
| TCTGCCAGGTCAGTTGGTCAGCTAACGAGCTGCC | 1.26 | 1.9 | -0.28 | 0.0313 | 0.213 | 0.349 | -0.79 | 0.976 | -1.08 | 3.29 |
| GCTGCTAGGACAGGTTGGTCAGCTAACGGGTACG | -0.0688 | -0.79 | -1.21 | -0.812 | -0.869 | -0.739 | -0.561 | -0.833 | -0.447 | 0.0113 |
| AATACAGGGTCATCGTAGTCCAGAGTACGCACAG | 2.79 | 5.02 | 1.99 | 2.18 | 2.87 | 5.53 | 1.22 | 5.21 | 0.827 | 4.73 |
| ACAGACAGATGAGTGAAGGTAACTCAGCTGGACG | -0.101 | 0.00181 | 0.781 | 0.138 | 0.692 | -0.0478 | 0.186 | 0.101 | 0.524 | -0.14 |
| TCTTGTAGATCAAGCAGGATAAGAAAGCCTGAGT | 1.53 | 0.265 | 0.695 | 0.533 | 0.027 | -0.0334 | 0.538 | 0.108 | 0.37 | -0.349 |
| TGAATGAGGTTATAAGTTCAGGGAACGTTGCAAA | 1.14 | 1.78 | 0.562 | 0.599 | 1.97 | 3.24 | 1.46 | 3.81 | 0.0281 | 2.87 |
| TCTGCTAGGTCAGTTGGTCAGCTTACGAGCTGCC | 2.73 | 3.32 | 0.732 | -0.0451 | -0.25 | 0.13 | -0.847 | 0.661 | -0.758 | 3.36 |
| TCTTGTAGATCAATAGCGGTTAAGAAAGTGCGCT | 1.73 | 0.605 | -0.463 | 0.835 | 0.226 | 0.449 | 0.123 | 0.439 | 0.667 | -0.0234 |
| GGAACGAGGGCATTCGAGGTGATAGCATGGCGAT | 3.12 | 2.76 | 0.0817 | -0.391 | 0.378 | 2.36 | 0.0978 | 1.4 | -0.289 | 1.97 |
| GATACAGGGTCAGCTAGATGCCAGAGTATGGAAA | 1.35 | 2.42 | 0.251 | 0.266 | 3.16 | 2.14 | -0.221 | 3.4 | 0.348 | 3.98 |
| AGAATGAGGTTACCAAAGATCAGGGGAACGCTTG | 3.68 | 3.55 | 0.871 | 0.161 | 0.699 | 1.59 | -0.0783 | 2.04 | 0.232 | 2.18 |
| CCTTACGGGTCACTCGAGGTTATAGCATCGGAGT | 2.22 | 3.7 | 0.422 | 0.0524 | 1.69 | 5.71 | 0.375 | 3.69 | 0.443 | 3.91 |
| CTCGAAAGGTCGTACTCAGGTGAGTATACCAAAC | 1.03 | 1.95 | 0.751 | 1.1 | 2.32 | 3.69 | 0.0401 | 4.62 | 0.162 | 3.75 |
| TCTAGCTGGCCAGAGGGTCACTCAAGAGGTACGG | 0.731 | -0.216 | -1.57 | -1.05 | 0.244 | 1.38 | -0.401 | 1.83 | -0.851 | 1.73 |
| ATCTCAAGGTAAAGTTCAGTGAAAGATCGATAGA | 0.17 | 1.36 | 1.42 | 1.27 | 1.71 | 2.26 | 2.1 | 1.78 | 1.65 | 2.97 |
| AGTCAAAGTTAACTAGGTAACGTAAGATTCAGCT | 3.88 | 4.72 | 1 | 1.26 | 0.27 | -0.0411 | -0.0667 | 0.226 | 0.167 | 0.61 |
| ATATGTAGGTTATCGGGTCGTTCAGTTTGCGCAT | 7.3 | 6.87 | 1.68 | 1.58 | 1.6 | 1.91 | 2.09 | 1.62 | 1.26 | 1.42 |
| CGAACTAGGTCACGAAAGGTCAAAGTCGAATGAC | 8.45 | 8.7 | 0.767 | 1.32 | 5.63 | 7.14 | 3.35 | 7.72 | 2.82 | 5.68 |
